Assay results published in the supplement of paper PMC12340860.
± gives the standard deviation of the averaged measurements.

Tested on: Caenorhabditis elegans infected with Nematocida parisii
Experiment: progeny production of N. parisii-infected C. elegans relative to uninfected control; higher = stronger inhibition of microsporidia infection (rescue of reproduction)
Settings: 60 µM; incubation time 5 days; spore dose (spores/uL): 18000
Procedure: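 C. elegans N2 L1 larvae (100 per well, 96-well plate, K-medium with 5x E. coli OP50, 1% DMSO) were infected with Nematocida parisii spores (18,000 spores/uL) that had been pre-incubated for 1 h with each BU-CMD library compound at 60 uM. Plates were incubated 5 days at 21 C with shaking. Progeny were stained with rose bengal, scanned on a flatbed scanner and counted with WorMachine. Progeny number is expressed as % of uninfected DMSO controls on the same plate; three biological replicates per compound; hits were compounds with at least 60% progeny production.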

Structure (SMILES)	progeny production [%]
CONC(=O)[C@H]1[C@@H](O)[C@@]2(O)c3c(OC)cc(OC)cc3O[C@@]2(c2ccc(OC)cc2)[C@@H]1c1ccccc1	13.2 ± 4.2
COC(=O)[C@@H]1[C@@H](c2ccccc2)[C@]2(c3ccc(OC)cc3)Oc3cc(OC)cc(OC)c3[C@@]23N=C(C)N[C@@]13O	14.3 ± 4
COC(=O)[C@@H]1[C@@H](c2ccccc2)[C@]2(c3ccc(OC)cc3)Oc3cc(OC)cc(OC)c3[C@@]23N=C(C2CC2)N[C@@]13O	8.05 ± 3.6
